Molecules are shown by their SMILES. Some of the results follow. Activity calls are given as the source filed them.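 How the source made its calls: active means inhibition of at least 50% in the primary cell screen; inactive means the rest.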

In this assay the target is Matrix metalloproteinase-14 (Homo sapiens) (UniProt P50281). The assay can be described thus: retesting blockers of MT1-MMP activation – single concentration, fluorescence, HT1080 RFP-PRO-GFP cells, confirmation (AID 652235). The note with it: GFP and RFP fluorescence ratio, overnight, at 20 µM, active compounds read high.
In general, inhibition refers to the drop in the measured response relative to a control, in per cent. As for `O=C(NNc1c2ccccc2nc2ccccc12)c1cc2ccccc2cc1O`, the inhibition is 52.9% (active). The figure for `O=C(c1cccc(Cl)c1)N1CCN(Cc2ccccc2)CC1` is -1.11% (inactive); for `O=c1ccc2c(-c3ccccc3S(=O)(=O)O)c3ccc(O)c(O)c3oc-2c1O` it is 48.5% (inactive); for `O=P(O)(CP(=O)(c1ccccc1)c1ccccc1)c1ccccc1` it is -1.14% (inactive). Take `CN=C1C=C/C(=N/N=c2\ccn(O)cc2C)C=C1C`: the inhibition is 43.7% (inactive). With `O=C1CCCC(O)=C1N=Nc1ccc(S(=O)(=O)N2CCOCC2)cc1` the figure was 4.19% (inactive); with `Cc1cc2ccccc2n1CCNC(=O)COc1ccc2ccccc2c1`, 6.16% (inactive). The figure for `COc1ccc(C)cc1Nc1nc(-c2c(C)[nH]c3ccccc23)cs1` is 4.82% (inactive); for `Nc1ccc(Nc2ccccc2)cc1` it is 12.6% (inactive).

For the origin of these results see PubChem BioAssay AID652235 (Sanford-Burnham Center for Chemical Genomics, 2013).
